The supplement of paper PMC12645437, “Orthogonal IMiD-Degron Pairs Induce Selective Protein Degradation in Cells” (ACS Chemical Biology, 2025)
In all, about 8,300 sequences were measured (“log2 fold change of degron read counts, EGFP-low vs EGFP+ sorted cells (limma voom), compound-induced degradation”: median about -1.1, highest 2% from about 3.2 on). Only a selection was taken, and the highest values are over-represented in it overall.

T1: CRBN, Q96SW2
T1 chain: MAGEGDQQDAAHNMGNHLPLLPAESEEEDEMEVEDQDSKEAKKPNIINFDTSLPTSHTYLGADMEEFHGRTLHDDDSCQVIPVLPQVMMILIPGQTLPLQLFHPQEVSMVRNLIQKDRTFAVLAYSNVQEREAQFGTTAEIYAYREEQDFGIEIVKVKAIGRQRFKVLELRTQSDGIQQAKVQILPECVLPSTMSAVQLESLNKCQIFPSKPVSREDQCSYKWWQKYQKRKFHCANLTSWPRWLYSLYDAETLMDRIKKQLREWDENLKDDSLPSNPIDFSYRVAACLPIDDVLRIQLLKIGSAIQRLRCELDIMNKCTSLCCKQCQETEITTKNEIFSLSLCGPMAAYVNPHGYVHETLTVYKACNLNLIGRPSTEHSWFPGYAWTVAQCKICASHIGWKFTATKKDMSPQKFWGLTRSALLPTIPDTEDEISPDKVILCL

B1: 46F_47L_49P_50I_52G_53R_54G_55F_67L_, Q9UKT9 (peptide)
chain: FLCPICGRGFTQKGNLLRHIKL
B2: 46F_47F_49P_50I_52G_53A_54H_55F_67L_, Q9UKT9 (peptide)
chain: FFCPICGAHFTQKGNLLRHIKL
B3: 46F_47V_49P_50I_52G_53A_54H_55F_67L_, Q9UKT9 (peptide)
chain: FVCPICGAHFTQKGNLLRHIKL
B4: 46F_47Q_49P_50I_52G_53A_54H_55F_67L_, Q9UKT9 (peptide)
chain: FQCPICGAHFTQKGNLLRHIKL
B5: 46F_47G_49P_50I_52G_53A_54H_55F_67L_, Q9UKT9 (peptide)
chain: FGCPICGAHFTQKGNLLRHIKL
B6: 46F_47W_49P_50I_52G_53A_54H_55F_67L_, Q9UKT9 (peptide)
chain: FWCPICGAHFTQKGNLLRHIKL
B7: 46F_47S_49P_50I_52G_53A_54H_55F_67L_, Q9UKT9 (peptide)
chain: FSCPICGAHFTQKGNLLRHIKL
B8: 46F_47A_49P_50I_52G_53A_54H_55F_67L_, Q9UKT9 (peptide)
chain: FACPICGAHFTQKGNLLRHIKL
B9: 46F_47Y_49P_50I_52G_53A_54H_55F_67L_, Q9UKT9 (peptide)
chain: FYCPICGAHFTQKGNLLRHIKL
B10: 46F_47C_49P_50I_52G_53A_54H_55F_67L_, Q9UKT9 (peptide)
chain: FCCPICGAHFTQKGNLLRHIKL
B11: 46F_47E_49E_50Q_52G_53A_54D_55F_67L_, Q9UKT9 (peptide)
chain: FECEQCGADFTQKGNLLRHIKL
B12: 46F_47W_49P_50V_52G_53A_54L_55F_67L_, Q9UKT9 (peptide)
chain: FWCPVCGALFTQKGNLLRHIKL
B13: 46F_47Y_49E_50I_52G_53R_54E_55F_67L_, Q9UKT9 (peptide)
chain: FYCEICGREFTQKGNLLRHIKL
B14: 46F_47G_49P_50I_52G_53H_54W_55F_67L_, Q9UKT9 (peptide)
chain: FGCPICGHWFTQKGNLLRHIKL
B15: 46F_47Q_49E_50V_52G_53A_54N_55F_67L_, Q9UKT9 (peptide)
chain: FQCEVCGANFTQKGNLLRHIKL
B16: 46F_47L_49E_50V_52G_53A_54N_55F_67L_, Q9UKT9 (peptide)
chain: FLCEVCGANFTQKGNLLRHIKL
B17: 46F_47I_49E_50V_52G_53A_54N_55F_67L_, Q9UKT9 (peptide)
chain: FICEVCGANFTQKGNLLRHIKL
B18: 46F_47W_49E_50V_52G_53A_54N_55F_67L_, Q9UKT9 (peptide)
chain: FWCEVCGANFTQKGNLLRHIKL
B19: 46F_47E_49E_50V_52G_53A_54N_55F_67L_, Q9UKT9 (peptide)
chain: FECEVCGANFTQKGNLLRHIKL
B20: 46F_47F_49E_50V_52G_53A_54N_55F_67L_, Q9UKT9 (peptide)
chain: FFCEVCGANFTQKGNLLRHIKL
B21: 46F_47Y_49E_50V_52G_53A_54N_55F_67L_, Q9UKT9 (peptide)
chain: FYCEVCGANFTQKGNLLRHIKL
B22: 46F_47T_49E_50V_52G_53A_54N_55F_67L_, Q9UKT9 (peptide)
chain: FTCEVCGANFTQKGNLLRHIKL
B23: 46F_47M_49E_50V_52G_53A_54N_55F_67L_, Q9UKT9 (peptide)
chain: FMCEVCGANFTQKGNLLRHIKL
B24: 46F_47V_49E_50V_52G_53A_54N_55F_67L_, Q9UKT9 (peptide)
chain: FVCEVCGANFTQKGNLLRHIKL
B25: 46F_47N_49E_50V_52G_53A_54N_55F_67L_, Q9UKT9 (peptide)
chain: FNCEVCGANFTQKGNLLRHIKL
B26: 46F_47H_49E_50V_52G_53A_54N_55F_67L_, Q9UKT9 (peptide)
chain: FHCEVCGANFTQKGNLLRHIKL
B27: 46F_47H_49N_50I_52G_53A_54H_55F_67L_, Q9UKT9 (peptide)
chain: FHCNICGAHFTQKGNLLRHIKL
B28: 46F_47G_49P_50I_52G_53H_54Q_55F_67L_, Q9UKT9 (peptide)
chain: FGCPICGHQFTQKGNLLRHIKL

Biological target: T1, CRBN, Q96SW2
Assay: log2 fold change of degron read counts, EGFP-low vs EGFP+ sorted cells (limma voom), compound-induced degradation; higher = more compound-induced degradation of the degron-EGFP fusion; degrons are variants of IKZF1/3 zinc finger 2; compound dose not given here
Conditions: Jurkat, 18 h
[1] = compound: compound 19 (5-tert-butyl-thalidomide)
[2] = compound: compound 22 (5-morpholino-thalidomide)
[3] = compound: compound 33 (diphenyl IMiD analogue)
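Note: pooled lentiviral library of zinc finger degron-EGFP fusions in mCherry-positive Jurkat cells, FACS-sorted after compound exposure, with degron abundance counted by next-generation sequencing.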

Row | Sequence | log2 fold change of degron read counts [1] | log2 fold change of degron read counts [2] | log2 fold change of degron read counts [3] | log2 fold change of degron read counts (compound: thalidomide)
1 | B1 | -1.58 | -1.94 | -0.785 | -0.724
2 | B2 | 2.66 | 2.83 | 1.81 | 0.615
3 | B3 | -0.217 | 2.12 | 1.37 | 2.41
4 | B4 | 0.0422 | 1.5 | 1.32 | 3.32
5 | B5 | 2.89 | 1.31 | 1.51 | 0.333
6 | B6 | 2.66 | 3.51 | 1.81 | 0.881
7 | B7 | 2.35 | 1.14 | 1.5 | 1.13
8 | B8 | 3.08 | 1 | 0.948 | 0.563
9 | B9 | 3.12 | 3.56 | 2.1 | 0.702
10 | B10 | 1.94 | 0.949 | 1.85 | 1.24
11 | B11 | -3.85 | -4.35 | -2.06 | -2.36
12 | B12 | 1.3 | 2.3 | 1.77 | 0.113
13 | B13 | -0.515 | -1.07 | -0.325 | -1.93
14 | B14 | -1.35 | -2.19 | -1.6 | -1.77
15 | B15 | 0.104 | 1.29 | 1.34 | 3.56
16 | B16 | -0.0798 | -0.418 | 0.939 | 1.25
17 | B17 | -0.804 | 2.54 | 2.03 | 2.44
18 | B18 | 3.33 | 3.86 | 2.16 | 1.61
19 | B19 | -0.492 | -1.03 | 2.04 | 2.31
20 | B20 | 2.83 | 3.44 | 1.84 | 1.47
21 | B21 | 3.26 | 3.88 | 2.56 | 1.5
22 | B22 | -0.297 | 1.72 | 1.21 | 2.03
23 | B23 | -0.728 | 0.197 | 2.72 | 1.11
24 | B24 | -0.0108 | 2.6 | 2.09 | 2.74
25 | B25 | 2.09 | 0.096 | -0.251 | -0.321
26 | B26 | 0.846 | 0.806 | -0.028 | -0.545
27 | B27 | 0.23 | -0.286 | -0.308 | -1.49
28 | B28 | -1.23 | -2.85 | -2.17 | -2.38
